Source: PubChem (National Center for Advancing Translational Sciences (NCATS))
Sampled rows, rich in hits. Any-hit rate of the full collection: about 18%.
TGFb inhibitor = qHTS for Inhibitors of TGF-b | HepG2 CAGA-GFP TGF-b/SMAD3 reporter, GFP fluorescence, 18 h; TGF-beta stimulated, 500 pg/mL final | Potency, µM (highest dose often 46.1 µM), inactives show at the highest dose activity, negative = inhibition, hits mostly inhibitors | 410,000 tested, 1.2% active | AID 588855, 2011; note: potency is the fitted concentration of half-maximal effect; % is set by controls: 0 for no effect and ±100 for the full control effect; nearly all actives have a fitted effect of over 65% in size
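Per well, imaged GFP fluorescence of HEPG2 CAGA-GFP cells gives the signal; cells get compound, then TGF-beta (500 pg/mL final), 18 h at 37 degrees C; %Activity versus -TGF-beta and +DMSO controls.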
HepG2 viability = qHTS for Inhibitors of TGF-b: Cytotox Counterscreen. HepG2 CAGA-GFP viability, ATP luminescence, 18 h. Potency, µM (highest dose often 46.1 µM), without a hit: at the top dose activity change, negative = cytotoxicity, hits mostly cytotoxic. 410,000 tested, 0.76% active. AID 588856, 2011; note: potency is the fitted concentration of half-maximal effect
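CellTiter-Glo luminescence gave cytotoxicity after 18 hours at 37 degrees C. The cells were HepG2 CAGA-GFP in 1% FBS DMEM, stimulated with 500 pg/mL TGF-beta after compound addition. %Activity was normalised to no-cell wells (complete cell-killing) and DMSO (no toxicity), and curves were fitted and classified.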
TDP1 inh = qHTS Assay for Inhibitors of Tyrosyl-DNA Phosphodiesterase (TDP1) | Potency, µM (top dose mostly 130 µM), for the others: at the highest dose activity change, negative = inhibition, usual class: inhibitors | AID 485290, 2010 | recombinant TDP1, AlphaScreen DNA substrate cleavage | 350,000 tested, 0.28% active; note: potency is the fitted concentration of half-maximal effect; % is set by controls: 0 for no effect and ±100 for the full control effect; nearly all actives have a fitted effect of over 40% in size
Target sequence (Q9NUW8 whole entry, looked up): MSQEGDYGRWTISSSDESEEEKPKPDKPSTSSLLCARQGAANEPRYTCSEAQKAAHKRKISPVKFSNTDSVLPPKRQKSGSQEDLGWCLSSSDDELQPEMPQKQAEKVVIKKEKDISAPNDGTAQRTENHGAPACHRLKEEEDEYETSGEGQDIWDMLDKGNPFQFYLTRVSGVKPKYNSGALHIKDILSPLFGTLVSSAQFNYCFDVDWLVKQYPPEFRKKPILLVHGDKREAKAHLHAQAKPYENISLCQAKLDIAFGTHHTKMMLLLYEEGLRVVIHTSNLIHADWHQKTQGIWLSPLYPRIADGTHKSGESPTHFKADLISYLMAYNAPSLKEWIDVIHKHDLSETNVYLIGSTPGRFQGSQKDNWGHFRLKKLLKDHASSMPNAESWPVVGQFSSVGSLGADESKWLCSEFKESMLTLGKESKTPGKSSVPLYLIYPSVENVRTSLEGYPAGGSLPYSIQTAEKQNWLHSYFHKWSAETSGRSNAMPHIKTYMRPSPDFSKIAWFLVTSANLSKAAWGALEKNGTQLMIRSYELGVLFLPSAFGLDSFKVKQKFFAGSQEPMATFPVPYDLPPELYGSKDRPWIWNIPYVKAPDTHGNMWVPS
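AlphaScreen read-out: signal falls as enzyme removes the 3' tyrosine-FITC from a 5'-biotinylated DNA oligo (15 nM, 5 min, RT). Enzyme was E. coli-made recombinant Tdp1 at 1 nM, exposed to compound for 15 min beforehand; beads 10 ug/ml, 10 min.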
TDP1 cell CPT = qHTS for Inhibitors of human tyrosyl-DNA phosphodiesterase 1 (TDP1): qHTS in cells in presence of CPT; AID 686979, 2013; chicken DT40 Tdp1-/-;hTDP1 cells + 20 nM CPT, ATP luminescence, 48 h; Potency, µM (titrated, usually from 46.2 µM), without a hit: at the highest dose activity change, negative = growth inhibition, most hits filed as inhibitors; 420,000 tested, 12% active; note: potency is the fitted concentration of half-maximal effect; % is set by controls: 0 for no effect and ±100 for the full control effect; nearly all actives have a fitted effect of over 55% in size
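Cell growth measured by CellTiter-Glo luminescence after a minimum 48 h, 37 C compound exposure with 20 nM CPT in Tdp1-knockout DT40 cells stably expressing hTDP1, seeded 400/well; qHTS titration format.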
DT40 TDP1 no CPT = qHTS for Inhibitors of human tyrosyl-DNA phosphodiesterase 1 (TDP1): qHTS in cells in absence of CPT. AID 686978, 2013. DT40 Tdp1-/- hTDP1 cells, no CPT, ATP luminescence, 48 h. Potency, µM (titrated, usually from 46.2 µM), inactives show top-dose activity change, negative = growth inhibition, hits mostly inhibitors. 420,000 tested, 15% active; note: potency is the fitted concentration of half-maximal effect; % is set by controls: 0 for no effect and ±100 for the full control effect; nearly all actives have a fitted effect of over 55% in size
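A cellular qHTS used chicken DT40 cells lacking endogenous Tdp1 but carrying stably transfected human TDP1. Compounds were applied without camptothecin, and cell growth kinetics were judged by ATP-dependent luminescence after ≥48 hr.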
IL1B secr inh = qHTS for Inhibitors of Inflammasome Signaling: IL-1-beta AlphaLISA Primary Screen; THP-1 LPS/ATP IL-1B secretion, AlphaLISA, 16 h; hits give low values; activity change, % at 57.5 µM; 360,000 tested, 4.7% active; AID 743279, 2014; in the data active = activity change below about -50%; inconclusive = mostly about -30% to -49%; note: % is set by controls: 0 for no effect and ±100 for the full control effect
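Secreted IL-1B measured by AlphaLISA bead assay after 16 h compound exposure of THP-1 cells; compounds (final up to 57.5 uM) added 1 h before LPS (250 ng/mL) and ATP (1.25 mM) stimulation; lower signal means less secretion.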
Starred values were filed as active, the others as inactive; u = inconclusive; x = not tested or not shown; [ ] = remark or other dose. Unless noted, calls come from the whole dose curve; as a rule, active = well fitted curve in the direction sought with a large enough effect; inconclusive = small, poorly fitted or top-dose-only effect, or another doubt; inactive = no such curve, though single readings can be large; an effect the other way counts as inactive or inconclusive.

SMILES | TGFb inhibitor | HepG2 viability | TDP1 inh | TDP1 cell CPT | DT40 TDP1 no CPT | IL1B secr inh
C[C@H](CO)N1C[C@H](C)[C@H](CN(C)Cc2cccc(C(F)(F)F)c2)OCc2ccccc2-c2c(n(C)c3ccccc23)C1=O | 16% | 2% | x | 6% | -12% | -5
Cc1nc(NC(=O)/C=C/c2ccccc2)sc1C(=O)Nc1ccc(Cl)cc1 | 0% | -64% | 0% | u | u | -10
Cc1csc(SCC(=O)c2c(N)n(C)c(=O)n(C)c2=O)n1 | -10% | -39% | 1% | u | -28% | 6
Cc1ccc(SC(C)C(=O)NC2CC2)cc1 (configuration not stated) | 3% | 4% | 2% | 9% | 24% | -1
O=C(NC1CCCC1)c1nc(-c2c(F)cccc2F)oc1-c1ccccc1 | x | x | x | u | u | -4
Cc1ccc(CNC(=O)C2CCN(c3nnc(N4CCCC4=O)s3)CC2)cc1 | 0% | -4% | x | 13% | -13% | -14
CN(CCOc1ccccc1)C(=O)C1CCC(=O)N(CCN2CCOCC2)C1 (configuration not stated) | -18% | -26% | 6% | 18% | -1% | 0
CC(C)CC(CSc1ccc(Br)cc1)N1CCN(CC(C)C)CCC1=O (configuration not stated) | u | -35% | 6% | x | x | x
CC(=O)c1cccc(N/C=C\C(=O)c2ccc(C)cc2)c1 | 4% | -32% | 5% | -17% | u | 8
COc1ccc(/C=c2/sc3nc(-c4ccccc4)c(-c4ccccc4)n3c2=O)cc1 | u | 28% | 1% | u | u | -2
O=C(COc1ccc(F)cc1Cl)Nc1cccc(S(=O)(=O)N2CCCC2)c1 | u | -101% | 0% | u | -26% | -52*
CSc1ccc(CCNC(=O)CCCn2nc(C)c3sc4ccccc4c3c2=O)cc1 | u | -6% | -9% | 15µM* | u | x
Cc1cccc2nc(CSc3nc4[nH]ncc4c(=O)n3-c3ccccc3Cl)cc(=O)n12 | u | -11% | 5% | 15µM* | 21µM* | -6
CC(=O)Oc1ccc(Nc2ccccc2)cc1 | 18% | 0% | 2% | 18µM* | u | 0
C[C@@H](C(=O)Nc1ccc2ccccc2c1)[C@H]1C[C@]1(C)[C@H](NC(=O)OCc1ccccc1)c1ccccc1 | u | -24% | 0% | 18µM* | 16µM* | u
CC(O)COC(C)(C)C (configuration not stated) | x | x | 9% | x | x | x
CCCCN(CCCC)S(=O)(=O)c1ccc(NC(=O)c2cccs2)cc1 | u | -15% | -1% | 26µM* | 21µM* | -85*
CC1=NN(c2ccccc2)C(=O)/C1=C\C=C1\N(C)c2ccccc2C1(C)C | -7% | 17% | -11% | u | 23µM* | -13
O=C(Nc1cnn(Cc2ccc(Cl)cc2Cl)c1)c1noc2c1CCc1ccccc1-2 | -20% | -22% | 6% | 16µM* | u | x
CCOc1ccc(C2c3[nH]c4ccccc4c3CCN2C(=O)CSc2ccccc2)cc1 (configuration not stated) | -15% | -7% | 4% | u | 21µM* | x
O=C(NC(c1ccc(Cl)cc1)c1cnccn1)C1CCN(CCCOc2ccccc2)CC1 (configuration not stated) | 31% | -10% | x | 23µM* | 21µM* | -58*
CC(=O)N1c2ccccc2CC1C(=O)NCc1cccc(Cl)c1 (configuration not stated) | -13% | -3% | 0% | u | -30% | x
O=C(COc1ccccc1Cl)NCC1(N2CCOCC2)CCCCC1 | u | -32% | 3% | 21µM* | 15µM* | x
CN(C)CCNC(=O)C1CCN(c2ncnc3c2nc2n3CCCCC2)CC1 | -24% | -14% | 5% | -25% | -1% | x
Cc1cc(C(=O)NCC2CCC3(CCN(Cc4ccc(-c5ccccc5)cc4)CC3)O2)n(C)n1 (configuration not stated) | x | x | x | u | 4.6µM* | x
SMILES | TGFb inhibitor | HepG2 viability | TDP1 inh | TDP1 cell CPT | DT40 TDP1 no CPT | IL1B secr inh
COc1ccc(-n2cc(-c3ccccc3)c3c(NC4CCCC4)ncnc32)cc1 | u | -56% | 8% | 23µM* | 18µM* | x
Cc1ccc(Cl)cc1N1CCN(C(=O)C2CCCN(S(=O)(=O)c3cnc[nH]3)C2)CC1 (configuration not stated) | -5% | -26% | 3% | 15µM* | 23µM* | -3
CCOCc1c(C(=O)NC2=Nc3ccccc3NC(CC)=C2C(=O)OCC)oc2ccccc12 | 6% | -7% | 6% | 23µM* | 16µM* | -10
COC(=O)C1=CN(c2ccc(C(C)(C)C)cc2)C(N)=C(C#N)C1c1cccc2ccccc12 (configuration not stated) | x | x | x | 15µM* | 13µM* | 7
CCOC(=O)[C@H]1[C@H]2COc3ccccc3[C@@H]2N2C(=O)c3ccc(Cl)cc3NC(=O)[C@@]12C | 0% | -11% | 7% | u | u | -67*
COc1ccccc1CN1CCC(CNC(=O)c2cnn(-c3ccc(Cl)cc3)c2C2CCN(C(=O)OC(C)(C)C)CC2)CC1 | 10µM* | -108% | 6% | 3.7µM* | 5.2µM* | x
CCOC(=O)c1c(C2CC2)csc1NC(=O)COC(=O)c1cc(OC)c(OC)cc1[N+](=O)[O-] | 20% | 4% | 2% | u | 21µM* | 28
O=C(CN1C(=O)NC2(CCCCC2)C1=O)Nc1ccccc1N1CCCC1 | 2% | -22% | 4% | -7% | -17% | -4
O=C(N/N=C/c1cc(Cl)cc([N+](=O)[O-])c1O)NC12CC3CC(CC(C3)C1)C2 | -8% | 7% | 5% | u | u | 14
CCCC/C=C/[C@H](c1ccccc1)[C@H](CO)Cc1cnc2ccccc2c1 | u | -69% | 1% | x | x | x
CCc1ccc(C2CC3C(CN2S(=O)(=O)c2ccc(C)cc2)C(=O)CC(c2ccc(CC)cc2)N3S(=O)(=O)c2ccc(C)cc2)cc1 (configuration not stated) | x | x | x | u | -16% | 5
CC1CN(C(=O)CCS(=O)(=O)c2ccccc2)CC(C)O1 (configuration not stated) | -4% | 8% | 13% | 2% | 10% | 4
Clc1ccccc1-c1nccc(-n2ccnc2)n1 | x | x | x | 4% | -1% | x
CCOC(=O)c1c(-c2cccs2)csc1NC(=O)CC(C)C | 4% | -18% | x | 18µM* | 21µM* | -3
